Data from PubChem BioAssay (NCATS).
Results filed as inconclusive are left out. A call without a number means that no potency is given here. Activity calls are given as the source filed them. Calls follow the shape of the dose curve; as a rule, active = well fitted curve in the direction sought with a large enough effect; inconclusive = small, poorly fitted or top-dose-only effect, or another doubt; inactive = no such curve, though single readings can be large; an effect the other way counts as inactive or inconclusive.

Columns and labels:
[1] = qHTS assay for measurement of the activity of small molecule inhibitors on Zika virus induced Caspase-3 activity in human iPSC derived neural progenitor cells (hNPCs) (AID 1224857); also: nearly all actives have a fitted effect of over 65% in size
Outline: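 Human iPSC-derived neural progenitor cells pretreated 1 hr with compounds, then infected with Zika virus (2 FFU/cell) for 6 hours at 37 C. Caspase-3/7 measured by Caspase-Glo luminescence; % inhibition calculated from induction scaled to uninfected (0%) and infected (100%) wells.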

[2] = NS1 protein of Zika virus - qHTS assay to identify small molecule inhibitors in human HEK 293 cells (AID 1347053); also: series mostly up to about 46 µM; nearly all actives have a fitted effect of over 55% in size
Outline: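 In this cell-based screen, HEK 293 cultures received compound for one hour before Zika MR766 at MOI = 0.5. NS1 was quantified 24 hours later by TR-FRET, normalized to virus-free wells and infected wells.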

[3] = qHTS of pediatric cancer cell lines to identify multiple opportunities for drug repurposing: Primary screen for DAOY cells (AID 1347090); also: nearly all actives have a fitted effect of over 55% in size; also: potency is read from the fitted curve at half-maximal effect
Outline: (§1)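 Eight- or eleven-point concentration series, 48 h treatment at 37 degrees C in growth media; readout CellTiter-Glo luminescence. Potency and efficacy were taken from the concentration-response curves.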

[4] = qHTS of pediatric cancer cell lines to identify multiple opportunities for drug repurposing: Primary screen for SJ-GBM2 cells (AID 1347091); also: potency is read from the fitted curve at half-maximal effect
Outline: as §1

[5] = qHTS of pediatric cancer cell lines to identify multiple opportunities for drug repurposing: Primary screen for A673 cells (AID 1347092); also: nearly all actives have a fitted effect of over 45% in size; also: potency is read from the fitted curve at half-maximal effect
Outline: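 48 h compound exposure, A673, 500-1,000 cells/well, 37 degrees C/5% CO2. MIPE: 11-point, 0.78 nM-46 µM; NPC: 8-point, 0.59 nM-46 µM (final). Readout CellTiter-Glo luminescence after 15 min RT.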

[6] = qHTS of pediatric cancer cell lines to identify multiple opportunities for drug repurposing: Primary screen for SK-N-MC cells (AID 1347093); also: potency is read from the fitted curve at half-maximal effect
Outline: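 Metabolically active cells were quantified by ATP-dependent luminescence (CellTiter-Glo, 15 min at room temperature) following 48 h treatment. Cells had been plated at 500-1,000 per well and settled for 5 h beforehand.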

[7] = qHTS of pediatric cancer cell lines to identify multiple opportunities for drug repurposing: Primary screen for BT-37 cells (AID 1347094); also: potency is read from the fitted curve at half-maximal effect
Outline: (§2)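 Phenotypic viability qHTS, 48 h compound exposure, CellTiter-Glo luminescence read-out; multi-concentration dosing so that potency and efficacy derive directly from the primary screen's curves.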

[8] = qHTS of pediatric cancer cell lines to identify multiple opportunities for drug repurposing: Primary screen for NB-EBc1 cells (AID 1347095); also: potency is read from the fitted curve at half-maximal effect
Outline: as §2

[9] = qHTS of pediatric cancer cell lines to identify multiple opportunities for drug repurposing: Primary screen for U-2 OS cells (AID 1347096); also: nearly all actives have a fitted effect of over 50% in size
Outline: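 Cells (500-1,000/well) in growth media were settled 5 h at 37 degrees C, then given compounds for 48 h. Viability was read as CellTiter-Glo luminescence. Primary runs used MIPE at 11 points (0.78 nM-46 µM) and NPC at 8 points (0.59 nM-46 µM); follow-ups used 11 points.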

[10] = qHTS of pediatric cancer cell lines to identify multiple opportunities for drug repurposing: Primary screen for Saos-2 cells (AID 1347097); also: nearly all actives have a fitted effect of over 40% in size; also: potency is read from the fitted curve at half-maximal effect
Outline: as §2

[11] = P-glycoprotein substrates identified in KB-8-5-11 adenocarcinoma cell line, qHTS therapeutic library screen (AID 1346987); also: nearly all actives have a fitted effect of over 65% in size
Outline: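 Human cervical adenocarcinoma KB-8-5-11 cells, selected in colchicine to over-express P-gp and assayed without it, were exposed for 72 h to titrated compounds. An ATP-based luminescent viability signal gave AC50.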

[12] = qHTS of pediatric cancer cell lines to identify multiple opportunities for drug repurposing: Primary screen for TC32 cells (AID 1347089); also: nearly all actives have a fitted effect of over 60% in size; also: potency is read from the fitted curve at half-maximal effect
Outline: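 In the primary qHTS, MIPE compounds were tested at 11 concentrations (0.78 nM to 46 µM) and NPC compounds at 8 (0.59 nM to 46 µM) on TC32 cells for 48 h. CellTiter-Glo luminescence gave viability.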

[13] = qHTS assay for measurement of the activity of small molecule inhibitors on Zika virus induced Caspase-3 activity in human astrocytoma cells (AID 1224859)
Outline: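 SNB-19 astrocytoma cells, 250/well, pretreated 1 h with compounds, then Zika virus at 2 FFU/cell for 6 h at 37 C; Caspase-Glo 3/7 luminescence after 30 min; percent inhibition normalised to uninfected and infected controls.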

SMILES	Potency [1]	Potency [2]	Potency [3]	Potency [4]	Potency [5]	Potency [6]	Potency [7]	Potency [8]	Potency [9]	Potency [10]	Potency [11]	Potency [12]	outcome [13]
CCCCC(=O)OCC(=O)[C@H]1[C@H](C)C[C@H]2[C@@H]3C[C@H](F)C4=CC(=O)C=C[C@]4(C)[C@@]3(F)[C@@H](O)C[C@@]21C	inactive	inactive	inactive	inactive	inactive	inactive	inactive	inactive	inactive	inactive	–	–	–
O=C(Oc1ccccc1)c1ccccc1O	inactive	inactive	inactive	inactive	inactive	inactive	inactive	inactive	inactive	inactive	inactive	inactive	–
Cc1ccc(C(=O)C(=O)O)cc1C	inactive	inactive	inactive	inactive	inactive	inactive	inactive	–	inactive	inactive	–	–	–
CC[C@@]1(O)C(=O)OCc2c1cc1n(c2=O)Cc2c-1nc1ccccc1c2/C=N/OC(C)(C)C	inactive	–	106 nM (active)	26.6 nM (active)	33.5 nM (active)	21.1 nM (active)	30.9 nM (active)	21.1 nM (active)	–	59.6 nM (active)	–	29.7 nM (active)	–
CCCCNc1ccc(C(=O)OCCN(CC)CC)cc1	–	inactive	inactive	inactive	inactive	inactive	–	inactive	inactive	inactive	–	inactive	inactive
Cc1oc(-c2ccccc2)nc1CCC(=O)c1ccc(CC2SC(=O)NC2=O)cc1 (stereo not given)	–	inactive	–	inactive	inactive	–	inactive	inactive	inactive	inactive	–	inactive	inactive
O=C1CC2(CCCC2)CC(=O)N1	–	inactive	inactive	inactive	inactive	inactive	inactive	inactive	inactive	inactive	–	inactive	inactive
COC(=O)/C=C\C(=O)OC	–	inactive	inactive	inactive	–	inactive	inactive	inactive	inactive	inactive	–	inactive	–
COc1ccc2nc(SCc3ncc(C)c(OC)c3C)[nH]c2c1	–	inactive	inactive	inactive	inactive	inactive	inactive	inactive	inactive	inactive	–	inactive	inactive
O=[N+]([O-])c1nccn1CO[C@@H](CO)[C@H](O)CO	–	–	inactive	inactive	inactive	inactive	inactive	–	inactive	inactive	inactive	inactive	inactive
C/C(=N/NC(=O)c1ccncc1)C(=O)O	–	inactive	inactive	inactive	inactive	–	inactive	inactive	–	inactive	–	inactive	inactive
CC(C)(C)NCC(O)COc1ccccc1OCC1CCCO1 (stereo not given)	–	inactive	inactive	inactive	inactive	inactive	inactive	inactive	inactive	–	–	inactive	inactive
C[N+]1(CC2COC(c3ccccc3)(c3ccccc3)O2)CCCCC1 (stereo not given)	–	inactive	inactive	inactive	inactive	inactive	inactive	inactive	inactive	inactive	inactive	inactive	inactive
CN(C)CCCOC1(Cc2ccccc2)CCCCCC1	–	inactive	inactive	inactive	inactive	inactive	inactive	inactive	inactive	–	–	inactive	inactive
Cc1sccc1Br	–	inactive	inactive	inactive	inactive	inactive	–	inactive	inactive	inactive	–	inactive	inactive
CC(=O)Oc1ccc(C2(c3ccc(OC(C)=O)cc3)Oc3ccccc3NC2=O)cc1	–	inactive	13300 nM (active)	–	13300 nM (active)	–	–	–	–	11900 nM (active)	–	–	inactive
Cc1ncc([N+](=O)[O-])n1C	–	inactive	inactive	inactive	inactive	–	inactive	inactive	inactive	–	–	inactive	inactive
CCOC(=O)NNc1nncc2ccccc12	–	inactive	inactive	inactive	inactive	inactive	inactive	inactive	inactive	inactive	–	–	inactive
C[N+]1(C)CCC(OC(=O)C(O)(c2ccccc2)C2CCCC2)C1 (stereo not given)	–	inactive	inactive	inactive	inactive	–	inactive	inactive	–	inactive	inactive	inactive	–
NC(=O)NS(=O)(=O)c1ccc(Cl)cc1	–	inactive	inactive	inactive	inactive	inactive	inactive	inactive	inactive	inactive	–	inactive	inactive
